Assay outcomes deposited in PubChem by National Center for Advancing Translational Sciences (NCATS).
KB-3-1 tox – KB-3-1 parental cell cytotoxicity; KB-3-1 viability, CellTiter-Glo ATP luminescence, 72 h; Potency, µM (series often up to 46.1 µM), actives largely listed as cytotoxic; actives 1.4% (n = 400,000); AID 1347075; further: nearly all actives have a fitted effect of over 60% in size
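Parental KB-3-1 viability, qHTS format: 72 h compound exposure, 37 °C; CellTiter-Glo; media-only wells and DMSO plates as controls; concentration-effect fits on corrected data.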
KB-V1 MDR tox – kills drug-selected multidrug resistant KB-V1 cells; KB-V1 MDR cells viability, CellTiter-Glo, 72 h; Potency, µM (titrated, usually from 46.1 µM), actives largely listed as cytotoxic; actives 3.4% (n = 400,000); further: nearly all actives have a fitted effect of over 60% in size
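Readout: CellTiter-Glo luminescence, 10 min after addition. Cells: KB-V1 MDR subline, 72 h at 37 degrees C with compound. Analysis: corrected, normalized data fitted to concentration-effect curves.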
HT1080-NT tox – kills 2HG-producing HT-1080-NT fibrosarcoma cells. Potency, µM (highest dose often 46.1 µM), for inactives: at the top dose activity, negative = less viability, hits mostly cytotoxic. actives 1.6% (n = 360,000). HT-1080-NT fibrosarcoma viability, CellTiter-Glo ATP luminescence, 48 h;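 further: NT is the 2HG producing partner of a matched IDH1 knockdown line; 0% = DMSO-treated cells and -100% = media-only wells without cells; nearly all actives have a fitted effect of over 55% in size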
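HT-1080-NT fibrosarcoma cells (2HG-overproducing), 750 cells/well in RPMI with 5% FBS, dosed after 2 h and incubated 48 h at 37C. CellTiter-Glo luminescence normalized to DMSO and no-cell wells; concentration-response curves fitted and classed.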
TDP1 cell noCPT – qHTS for Inhibitors of human tyrosyl-DNA phosphodiesterase 1 (TDP1): qHTS in cells in absence of CPT | actives 15% (n = 420,000) | Potency, µM (titrated, usually from 46.2 µM), for the others: at the top dose activity change, negative = growth inhibition, usual class: inhibitors | AID 686978, 2013 | DT40 Tdp1-/- hTDP1 cells, no CPT, ATP luminescence, 48 h; further: nearly all actives have a fitted effect of over 55% in size
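Seeded 400 DT40-hTDP1 cells/well (vehicle DMSO, no 20 nM CPT); pinned compounds; ≥48 hr at 37 °C; CellTiter-Glo luminescence as viability measure.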
HT1080 IDH1KD tx – HT-1080 IDH1 knockdown cell toxicity (counter line) | actives 2% (n = 360,000) | AID 686971 | Potency, µM (highest dose often 46.1 µM), for the others: at the highest dose activity, negative = toxicity, usual class: cytotoxic | HT-1080 IDH1 knockdown viability, ATP luminescence, 48 h;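 further: 0% = DMSO wells and -100% = cell-free medium wells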
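Viability of IDH1-knockdown HT-1080 fibrosarcoma cells was assessed by CellTiter-Glo after 48 h at 37 °C with titrated compound; concentration-effect curves were classified by fit quality and response size.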
DT40 TDP1 CPT – DT40-hTDP1 cell growth loss with CPT; chicken DT40 Tdp1-/-;hTDP1 cells + 20 nM CPT, ATP luminescence, 48 h; Potency, µM (doses to about 46.2 µM), for inactives: top-dose activity change, negative = growth inhibition, most hits filed as inhibitors; actives 12% (n = 420,000); AID 686979; further: nearly all actives have a fitted effect of over 55% in size
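Chicken DT40 Tdp1-/- cells stably complemented with human TDP1 were seeded at 400 cells/well in medium containing 20 nM camptothecin, exposed to pin-transferred compounds, and grown at 37 °C for at least 48 hr. Viability was read as ATP luminescence.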
* = called active by the depositor; i = inactive; ? = inconclusive; . = not tested or not shown. Rows were chosen to be rich in hits. Some 19% of all compounds tested hit in one or more screens of this group. The call rests on the fitted dose curve; in most records, active means well fitted curve in the direction sought with a large enough effect; inconclusive means small, poorly fitted or top-dose-only effect, or another doubt; inactive means no such curve, though single readings can be large; an effect the other way counts as inactive or inconclusive. Unless noted, on the % scale 0 is the no-effect control and ±100 the full control effect; potency means the concentration at half of the fitted maximal effect.

SMILES | KB-3-1 tox | KB-V1 MDR tox | HT1080-NT tox | TDP1 cell noCPT | HT1080 IDH1KD tx | DT40 TDP1 CPT
Cn1cccc1/C=C1\SC(=Nc2ccccc2)NC1=O | 2.3µM* | 2.6µM* | ? | 2.3µM* | 5.2µM* | 2.9µM*
Cc1nc(C)c(-c2ccc(SCC(=O)Nc3cccc(Cl)c3)nn2)s1 | i | i | -2% | ? | -18% | 26µM*
COc1ccc(-c2noc(-c3ccc(NCc4ccco4)c([N+](=O)[O-])c3)n2)cc1OC | i | i | . | 9.2µM* | . | 13µM*
NC(Cc1ccc(Cl)cc1)c1csc(NC(=O)NCC2CCCCC2)n1 (stereo unspecified) | ? | 16µM* | 16µM* | 8.2µM* | 16µM* | 10µM*
C/C(=N\NC(=O)c1sccc1-n1cccc1)c1cccs1 | i | i | -4% | -15% | 0% | -12%
CN(C)c1ccc(NC(=O)CC(NCc2ccccn2)C(=O)O)cc1 (stereo unspecified) | i | i | -2% | -1% | 0% | -4%
Cc1ccc2ccccc2c1C(O)c1ncc(-c2ccc(C(F)(F)F)cc2)[nH]1 (stereo unspecified) | i | i | ? | ? | ? | ?
C#CC[N+]1(CC#Cc2cccc(C)c2)CCCCC1 | ? | i | -22% | 2.3µM* | ? | 2.6µM*
Cc1oc(-c2ccc(Cl)cc2)nc1CN1CCCC(C(=O)NCCCN2CCOCC2)C1 (stereo unspecified) | ? | 18µM* | -12% | 23µM* | ? | -78%
Cc1ccc(O)c(CN(C)Cc2cc(C)ccc2O)c1 | ? | 21µM* | 2% | ? | -5% | ?
CC(C)CCNC(=O)CN(Cc1ccco1)C(=O)CCC(=O)Nc1nccs1 | i | i | 8% | -3% | 12% | 0%
CN1CCN(c2cc(-c3ccc4ccccc4c3)nc3ccnn23)CC1 | i | i | ? | ? | 27% | 23µM*
Cc1cccc(C(=O)N2CCCC(CCC(=O)N3CCN(c4ccccn4)CC3)C2)c1C (stereo unspecified) | i | ? | 8% | ? | -7% | ?
Cc1noc(C)c1COC(=O)c1cc(=O)[nH]c2ccccc12 | ? | 5.8µM* | 0% | 0% | -2% | 0%
CC(C)CNC(=O)COC(=O)c1n[nH]c2ccccc12 | i | i | 19% | -2% | 24% | 5%
COc1cc(OC)cc(-c2c(-c3cccs3)c3cc(-c4ccc(C(N)=O)cc4)ccc3n2C)c1 | ? | i | 10% | 16µM* | 9% | ?
Cc1ccc(C(=O)c2ccccc2C(=O)OCC(=O)NCC2CCCO2)cc1 (stereo unspecified) | ? | i | 6% | ? | 4% | 1%
CCN(CC)CCN(Cc1cc2cc(C)cc(C)c2[nH]c1=O)C(=S)NCc1ccco1 | i | ? | -25% | 23µM* | -26% | 26µM*
CCC(=O)N1CCc2cc(Br)cc(S(=O)(=O)N3CCCC(C(=O)NCc4cccc(OC)c4)C3)c21 (stereo unspecified) | i | i | . | ? | . | ?
COc1ccc(CN(C(=S)Nc2ccccc2)C2CC(=O)N(c3ccc(F)cc3)C2=O)cc1 (stereo unspecified) | i | i | ? | ? | ? | ?
COC(=O)C1=C(C)N(CC2CC2)C(=NCc2cc(OC)c(OC)c(OC)c2)N[C@H]1c1ccccc1 | i | i | 5% | 23µM* | 8% | ?
Cc1nn(-c2ccccc2)c(C)c1NC(=O)COc1ccc([N+](=O)[O-])cc1 | i | i | 16% | 15µM* | 10% | ?
CCc1nc2ccc(C(=O)N3CCN(c4ccccc4)CC3)cn2c1N(C)CCCc1ccccc1 | ? | ? | ? | 16µM* | ? | 13µM*
Cc1cc(C)nc(SCC(=O)N/N=C\C(Br)=C\c2ccccc2)n1 | ? | ? | -6% | 15µM* | ? | 6.5µM*
CCCCC(Sc1ccc2nnc(-c3ccccn3)n2n1)C(=O)O (stereo unspecified) | ? | ? | . | -1% | . | 17%
SMILES | KB-3-1 tox | KB-V1 MDR tox | HT1080-NT tox | TDP1 cell noCPT | HT1080 IDH1KD tx | DT40 TDP1 CPT
COc1ccc(C(=O)N(Cc2sccc2C)C2CCS(=O)(=O)C2)cc1Cl (stereo unspecified) | . | . | . | 18µM* | . | ?
CCCn1c(=O)c(C(=O)NCc2ccccc2)c(O)c2ccccc21 | i | i | -1% | ? | 0% | ?
Cc1cc(C(=O)CSc2nn3c(=O)c(C(C)(C)C)nnc3s2)c(C)n1-c1ccc(F)cc1 | i | i | -5% | ? | 6% | 16µM*
O=C(COc1ccccc1)NCCc1csc(-c2ccc(F)cc2)n1 | i | i | . | ? | . | 15µM*
O=C(CN1CCCN(Cc2ccc(F)cc2)S1(=O)=O)NCc1ccccc1Cl | i | i | . | 16µM* | . | ?
CC(=O)N1N=C2c3ccccc3CCC2C1c1cccs1 (stereo unspecified) | i | i | -2% | ? | 2% | ?
CCOc1cc(-c2noc(N)c2C(=O)OC)cc(OCC)c1OCC | i | 12µM* | 0% | ? | 0% | -13%
COC(=O)c1ccc(/C=C/c2c(-c3ccc(OC)cc3)oc3ccc(N4CCOCC4)cc23)cc1 | ? | ? | 1% | 23µM* | 10% | ?
COc1ccc(C2NC(=O)NC(C)=C2C(=O)Nc2cc(C)cc(C)c2)c(OC)c1 (stereo unspecified) | i | i | . | -1% | . | -19%
CC(C)CNC(=S)N1CCN(c2nc3ccccc3s2)CC1 | i | i | ? | ? | -5% | ?
O=C(c1ccco1)N1CCN(C(=O)c2cc(-c3ccccc3)nc3ccccc23)CC1 | i | i | -22% | ? | -16% | ?
Cc1nc(-[n+]2nc(-c3ccncc3)nn2-c2ccccc2)sc1C | ? | ? | 26µM* | 1.8µM* | 10µM* | 1.5µM*
C#CCOCCOCCOCCNc1nc(N2CCN(C(=O)CCCCCCCCCCNC(=O)[C@H](CCCCN)n3cc(C)nn3)CC2)nc(N2CCN(C(=O)CCCCCCCCCCNC(=O)[C@@H]([C@H](C)O)n3cc(C)nn3)CC2)n1 | 21µM* | ? | 10µM* | ? | ? | ?
CCOc1ccccc1OCC(=O)NCc1ccco1 | i | i | -17% | 13µM* | -26% | 29µM*
COc1cc(OC)c(NC(=O)N2CCSc3ccccc32)cc1Cl | i | i | . | ? | . | ?
